Test systems include SR leukemia; RPMI-8226 leukemia; OVCAR-8 ovarian; OVCAR-5 ovarian; OVCAR-4 ovarian; SK-OV-3 ovarian; IGROV1 ovarian; OVCAR-3 ovarian; HS 578T breast; NCI/ADR-RES ovarian.
Test in all cases: NCI-60 one-dose screen, 48 h (100 = growth as untreated, 0 = no growth, -100 = all killed)
Settings in all cases: 10 µM unless noted

The panel holds about 83,000 compounds, 20% with a hit somewhere; the sample as a whole holds those more often.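 Values shown are percent growth following 48 h exposure of cells in 96-well plates to a single concentration of compound; below 10 was considered active.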 Unmarked numbers belong to inactive results. Calls of active or inactive are those of the source.

Among the data in PubChem BioAssay (NCI) are growth values, retold here.

With `Cc1ccccc1-c1cc(Cc2ccc(F)cc2)c(=O)[nH]n1`, the growth in the experiment with SR leukemia is -21.2% (active); with RPMI-8226 leukemia it was 50.9%; with OVCAR-8 ovarian it was 90.4%; with OVCAR-5 ovarian it was 106%; in the experiment with OVCAR-4 ovarian it was 103%; in the experiment with SK-OV-3 ovarian, 98.2%. Also, the growth in the experiment on IGROV1 ovarian was 97.4%; with OVCAR-3 ovarian, 104%; with HS 578T breast it was 99.9%; in the experiment on NCI/ADR-RES ovarian, 102%.

With `O=C(Nc1ccc2ncnc(Nc3ccc(Oc4cccc(F)c4)c(Cl)c3)c2c1)c1ccc(CN2CCOCC2)cc1`, the growth in the experiment on SR leukemia was 18.6%; in the experiment with RPMI-8226 leukemia, -16.4% (active); in the experiment with OVCAR-8 ovarian, 6.19% (active); with OVCAR-5 ovarian, 75.5%; in the experiment with OVCAR-4 ovarian it was 20.3%; in the experiment on SK-OV-3 ovarian it was 18.5%. Moreover, the growth was 0.971% (active) in the experiment with IGROV1 ovarian, 23.1% with OVCAR-3 ovarian, 46.6% with HS 578T breast and 4.15% (active) in the experiment on NCI/ADR-RES ovarian.

For the compound `COc1cc(-c2cc(=O)oc3cc(O)ccc23)c(OC)c2c1OCO2`, the growth is 84.2% with SR leukemia; 60.2% in the experiment with RPMI-8226 leukemia; 91.6% with OVCAR-8 ovarian; 91.6% in the experiment on OVCAR-5 ovarian; 68.9% in the experiment on OVCAR-4 ovarian; 125% in the experiment with SK-OV-3 ovarian. For the same compound, the growth in the experiment on IGROV1 ovarian is 91.5%; in the experiment with OVCAR-3 ovarian it was 92.7%; in the experiment on HS 578T breast, 81.9%; with NCI/ADR-RES ovarian, 92.6%.

`C#CCNC(=O)[C@H](Cc1ccccc1)NC(=O)[C@]12CC[C@@H](C(=C)C)[C@@H]1[C@H]1CC[C@@H]3[C@@]4(C)Cc5c([nH]c6ccccc56)C(C)(C)[C@@H]4CC[C@@]3(C)[C@]1(C)CC2`: the growth was 88.5% in the experiment on SR leukemia; 82.9% in the experiment with RPMI-8226 leukemia; 96.5% in the experiment with OVCAR-8 ovarian; 95.8% in the experiment with OVCAR-5 ovarian; 108% with OVCAR-4 ovarian; 95.4% with SK-OV-3 ovarian. Also, the growth in the experiment on IGROV1 ovarian was 110%; in the experiment on OVCAR-3 ovarian, 96.5%; with HS 578T breast it was 113%; in the experiment on NCI/ADR-RES ovarian, 97.2%.

Take `CC(C)(C)OC(=O)N1C/C(=C\c2ccoc2)C(=O)/C(=C/c2ccoc2)C1`: the growth in the experiment with SR leukemia is -8.41% (active); with RPMI-8226 leukemia, -23% (active); in the experiment on OVCAR-8 ovarian, 101%; in the experiment with OVCAR-5 ovarian, 97%; with OVCAR-4 ovarian, 100%; in the experiment with SK-OV-3 ovarian it was 99.5%. The growth in the experiment with IGROV1 ovarian is 95.6%; in the experiment with OVCAR-3 ovarian, 106%; in the experiment on HS 578T breast, 90.6%; with NCI/ADR-RES ovarian it was 97.6%.

As to `CCCCCCCCN1C(=O)/C(=c2\sc3n(c2=O)C2C(NN=3)N(CC)C(=O)N2CC)c2ccccc21` (stereo not given), the growth in the experiment with SR leukemia is 77.5%; with RPMI-8226 leukemia it was 105%; with OVCAR-8 ovarian it was 85.7%; in the experiment on OVCAR-5 ovarian it was 81.6%; in the experiment on OVCAR-4 ovarian, 94.2%; in the experiment with SK-OV-3 ovarian, 90.6%. The growth was 86.5% in the experiment on IGROV1 ovarian, 98.6% in the experiment with OVCAR-3 ovarian, 40.4% in the experiment with HS 578T breast and 82.2% with NCI/ADR-RES ovarian.

Take `O=C(NCCc1ccccn1)OCc1nc2nc(Cl)nc(N3CCOCC3)c2[nH]1`: the growth in the experiment on SR leukemia is -23.3% (active); in the experiment on RPMI-8226 leukemia it was -23.8% (active); in the experiment on OVCAR-8 ovarian, -0.399% (active); in the experiment on OVCAR-5 ovarian it was 69.9%; in the experiment on OVCAR-4 ovarian, 28.6%; with SK-OV-3 ovarian it was 30.1%. For the same compound, the growth in the experiment with IGROV1 ovarian was 23.9%; in the experiment with OVCAR-3 ovarian, -79.5% (active); in the experiment with HS 578T breast it was 16.5%; with NCI/ADR-RES ovarian, 16.6%.

In the case of `COc1cccc2cc(-c3cc4ccccc4[nH]3)/c(=N/C(=S)Nc3ccc(C)cc3)oc12`, the growth was 123% in the experiment with SR leukemia; 114% in the experiment on RPMI-8226 leukemia; 54% in the experiment with OVCAR-8 ovarian; 89.4% in the experiment on OVCAR-5 ovarian; 34.6% with OVCAR-4 ovarian; 64.7% in the experiment on SK-OV-3 ovarian. The growth with IGROV1 ovarian is 58.2%; with OVCAR-3 ovarian it was 81.2%; in the experiment on HS 578T breast, 14.1%; in the experiment on NCI/ADR-RES ovarian, 50.8%.

On to `CN1CCN(CCCOc2ccc3ncnc(Nc4ccc(Oc5cccc(C(F)(F)F)c5)c(Cl)c4)c3c2)CC1`, for which the growth with SR leukemia is 4.03% (active); with RPMI-8226 leukemia it was -21.6% (active); in the experiment on OVCAR-8 ovarian, 24.6%; in the experiment with OVCAR-5 ovarian, 5.84% (active); in the experiment on OVCAR-4 ovarian it was 2.72% (active); in the experiment on SK-OV-3 ovarian, 21.4%. Besides, the growth is -53.7% (active) in the experiment on IGROV1 ovarian, 30.2% with OVCAR-3 ovarian, 26.8% in the experiment on HS 578T breast and 34.8% in the experiment on NCI/ADR-RES ovarian.

For `CCN(CC)CCOC(COc1cc(C)cc(C)c1)COc1cc(C)cc(C)c1`, the growth in the experiment on SR leukemia is -20.8% (active); with RPMI-8226 leukemia it was 0.427% (active); in the experiment with OVCAR-8 ovarian it was 58.6%; in the experiment on OVCAR-5 ovarian, 55.6%; in the experiment with OVCAR-4 ovarian, 50.9%; with SK-OV-3 ovarian, 67.1%. Moreover, the growth in the experiment with IGROV1 ovarian was 12.6%; with OVCAR-3 ovarian it was 58.4%; with HS 578T breast, 61.6%; with NCI/ADR-RES ovarian, 41.5%.

Consider `COc1ccc(C2CC(c3cccc(Nc4ccncc4)c3)=NN2c2ccccc2)cc1` (stereo not given), for which the growth in the experiment on SR leukemia was 2.73% (active); in the experiment on RPMI-8226 leukemia it was -6.86% (active); with OVCAR-8 ovarian it was 20.5%; with OVCAR-5 ovarian, 79.7%; in the experiment with OVCAR-4 ovarian it was 51.8%; with SK-OV-3 ovarian it was 67.7%. Further, the growth in the experiment with IGROV1 ovarian is 43.7%; with OVCAR-3 ovarian, 61.3%; in the experiment on HS 578T breast, 68.5%; in the experiment on NCI/ADR-RES ovarian, 69.9%.

Take `COc1cc(C2CC(c3cccc(Nc4ccncc4)c3)=NN2C(C)=O)cc(OC)c1OC` (stereo not given): the growth in the experiment with SR leukemia is 27.3%; in the experiment on RPMI-8226 leukemia it was 94.4%; in the experiment with OVCAR-8 ovarian, 97%; in the experiment on OVCAR-5 ovarian, 98.9%; with OVCAR-4 ovarian it was 83.8%; in the experiment with SK-OV-3 ovarian, 90.6%. Moreover, the growth with IGROV1 ovarian was 89.2%; in the experiment on OVCAR-3 ovarian it was 96.3%; in the experiment with HS 578T breast it was 86%; in the experiment with NCI/ADR-RES ovarian, 97.9%.

Take `O=C(Cc1ccc(/C=C/C(=O)c2ncc[nH]2)cc1)Nc1ccc(C(F)(F)F)cc1`: the growth in the experiment on SR leukemia is 0.627% (active); in the experiment with RPMI-8226 leukemia, -38.2% (active); in the experiment on OVCAR-8 ovarian it was -2.81% (active); in the experiment on OVCAR-5 ovarian it was 78.9%; with OVCAR-4 ovarian, 51.1%; in the experiment with SK-OV-3 ovarian it was 73.3%. Further, the growth is 23.7% with IGROV1 ovarian, 1.88% (active) in the experiment with OVCAR-3 ovarian, 36.1% with HS 578T breast and 60.3% with NCI/ADR-RES ovarian.
